Experiment [1] in a line: qHTS RealTime-Glo MT Cell Viability Assay in HEK293 cells - 32 hour (AID 1224868). Also: top concentration of the series differs between compounds; nearly all actives have a fitted effect of over 50% in size. Put shortly: (§1)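 Homogeneous bioluminescent viability format in HEK293 cells (600 cells/well). Following 5 h at 37 C/5% CO2, 23 nL compound was pintooled; the signal was measured repeatedly during 40 h incubation.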
For orientation: Quantitative high-throughput screening tests each substance at several concentrations.

Experiment [2] can be described thus: A CellTox Green Cytotoxicity Assay to monitor cytotoxicity in HEK293 cells - 0 hour (AID 1224869). Also: nearly all actives have a fitted effect of over 50% in size. In outline:
(§2)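 Nonlytic real-time cytotoxicity: HEK293 + CellTox Green reagent plated, 5 h preincubation, pintool compound addition (23 nL in DMSO), 37 C for 40 h, fluorescence measured at successive time points.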

The nature of experiment [3]: qHTS RealTime-Glo MT Cell Viability Assay in HepG2 cells - 40 hour (AID 1224870). Also: nearly all actives have a fitted effect of over 50% in size. In outline: (§3)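 HepG2 cells (600/well) mixed with RealTime-Glo MT reagent, settled 5 h at 37 C/5% CO2 before compound addition. Nonlytic NanoLuc luminescence from viable-cell prosubstrate reduction read repeatedly during 40 h treatment at 37 C.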
A short description of experiment [4]: A CellTox Green Cytotoxicity Assay to monitor cytotoxicity in HEK293 cells - 40 hour (AID 1224871). Also: nearly all actives have a fitted effect of over 45% in size. Put shortly:
as §2

Experiment [5] can be described thus: qHTS RealTime-Glo MT Cell Viability Assay in HEK293 cells - 16 hour (AID 1224872). Also: top concentration of the series differs between compounds; nearly all actives have a fitted effect of over 50% in size. In outline: as §1
Experiment [6] in a line: qHTS RealTime-Glo MT Cell Viability Assay in HepG2 cells - 8 hour (AID 1224873). Also: nearly all actives have a fitted effect of over 55% in size. In outline: as §3
Experiment [7] in a line: qHTS RealTime-Glo MT Cell Viability Assay in HEK293 cells - 40 hour (AID 1224874). Also: nearly all actives have a fitted effect of over 50% in size. The settings on record: RealTime-Glo luminescence, hits give low values. Put shortly:
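Cells were seeded together with NanoLuc luciferase and a prosubstrate that viable cells reduce to a luciferase substrate. After a 5 h incubation at 37 C/5% CO2, compounds were added and luminescence was measured repeatedly during 40 h of treatment.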

Experiment [8] can be described thus: A CellTox Green Cytotoxicity Assay to monitor cytotoxicity in HEK293 cells - 24 hour (AID 1224875). Also: series mostly up to about 77 µM; nearly all actives have a fitted effect of over 45% in size. In outline:
as §2

The nature of experiment [9]: A CellTox Green Cytotoxicity Assay to monitor cytotoxicity in HepG2 cells - 16 hour (AID 1224876). Also: nearly all actives have a fitted effect of over 45% in size. Also: potency is read from the fitted curve at half-maximal effect. Put shortly:
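Read-out is fluorescence of a cyanine dye excluded from live cells that stains DNA of dead HepG2 cells, with signal proportional to cytotoxicity. Plates were read at 0, 8, 16, 24, 32 and 40 h after compound addition.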

Experiment [10] can be described thus: qHTS RealTime-Glo MT Cell Viability Assay in HepG2 cells - 32 hour (AID 1224877). Also: nearly all actives have a fitted effect of over 55% in size. Put shortly: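 Cell number in HepG2 cultures estimated from NanoLuc luminescence generated by metabolic reduction of a prosubstrate by living cells. The homogeneous, nonlytic format allowed repeated reads at 0, 8, 16, 24, 32 and 40 h of compound exposure.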

Values without a mark were called inactive. Results filed as inconclusive are left out. Activity calls are given as the source filed them. Calls follow the shape of the dose curve; as a rule, active = well fitted curve in the direction sought with a large enough effect in the repeat runs; inconclusive = weak or mixed curves; inactive = no such curve, though single readings can be large; an effect the other way counts as inactive or inconclusive.
% is scaled to controls: 0 for no effect and ±100 for the full control effect.

With `CN(C)c1ccncc1`, the compound was called inactive in experiment [1], in [2], in experiment [3], in experiment [5], in experiment [6] and in [10]. The Potency result in experiment [4], in experiment [8] and in experiment [9] was “inactive” throughout. Besides, the max response in [7] was -16.5%.
On to `O=C(O)COc1ccc2ccccc2c1`, for which the result in experiment [1], in experiment [2], in experiment [3], in [5], in experiment [6] and in [10] was inactive. The Potency entry in experiment [4], in experiment [8] and in experiment [9] was “inactive” throughout. Besides, in experiment [7], the max response was 1.62%.
For the compound `CC(C)(C)C(=O)CCc1ccc(Cl)cc1`, the call in [1], in [2], in experiment [3], in [5], in [6] and in [10] was inactive. Further, the Potency entry in [4], in experiment [8] and in experiment [9] was “inactive” in each case. The max response in experiment [7] was 1.49%.
For `CCOC(=O)CC(C(C)=O)C(C)=O`, the outcome in experiment [1], in experiment [2], in experiment [3], in experiment [5], in [6] and in experiment [10] was inactive. In addition, the Potency entry in [4], in experiment [8] and in [9] was “inactive” each time. Moreover, in experiment [7], the max response is 0.909%.
Take `CCCC[O][Al]([O]CCCC)[O]CCCC`: the compound was called inactive in experiment [1], in experiment [2], in [3], in experiment [5], in experiment [6] and in [10]. For the same compound, the Potency result in experiment [4], in experiment [8] and in [9] was “inactive” throughout. Moreover, the max response in experiment [7] is 2.78%.
With `C=CCN1CCc2nc(N)sc2CC1`, the outcome in experiment [1], in experiment [2], in experiment [3], in experiment [5] and in [6] was inactive. The Potency entry in [4], in experiment [8] and in experiment [9] was “inactive” throughout. Moreover, the max response in experiment [7] is 7.02%.
As for `COC(=O)/C=C(\C)CCC=C(C)C`, the result in experiment [1], in experiment [2], in [3], in experiment [5], in experiment [6] and in experiment [10] was inactive. The Potency result in experiment [4], in experiment [8] and in experiment [9] was “inactive” each time. The max response in experiment [7] is 9.52%.
As to `C/C=C(\C)C(=O)OC/C=C(\C)CCC=C(C)C`, the outcome in [1], in [2], in experiment [3], in [5], in experiment [6] and in [10] was inactive. For the same compound, the Potency entry in [4], in experiment [8] and in experiment [9] was “inactive” each time. In [7], the max response is 7.26%.
For `COc1ccccc1N1CCN(CC(O)COc2cc(OC)c(OC)c(OC)c2)CC1` (configuration not stated), the call in [1], in [2], in experiment [3], in [5] and in experiment [6] was inactive. In addition, the Potency entry in experiment [4], in experiment [8] and in [9] was “inactive” in each case. The max response in experiment [7] was 4.13%.
With `Clc1cc(Cl)c(Cl)c(Cl)c1Cl`, the result in [1], in experiment [2], in experiment [3], in experiment [5], in experiment [6] and in experiment [10] was inactive. The Potency result in [4], in [8] and in [9] was “inactive” each time. Moreover, the max response in experiment [7] is -0.18%.
For `N=C(N)S(=O)O`, the call in experiment [1], in [2], in [3], in [5], in experiment [6] and in experiment [10] was inactive. Besides, the Potency entry in experiment [4], in experiment [8] and in experiment [9] was “inactive” in each case. Further, in [7], the max response was 11.7%.
Regarding `CO/N=C(\C(=O)O)c1csc(NC(=O)CCl)n1`, the outcome in experiment [1], in experiment [2], in experiment [3], in experiment [5], in [6] and in experiment [10] was inactive. Moreover, the Potency result in [4], in experiment [8] and in experiment [9] was “inactive” each time. Besides, in experiment [7], the max response is 0.384%.
Consider `CCCCCCCCCCCBr`, for which the compound was classed as inactive in [1], in experiment [2], in experiment [3], in experiment [5], in experiment [6] and in [10]. For the same compound, the Potency entry in experiment [4], in experiment [8] and in [9] was “inactive” in each case. For the same compound, in experiment [7], the max response was -3.54%.
Consider `CCCCC(CC)COC(=O)CC#N` (configuration not stated), for which the outcome in experiment [1], in experiment [2], in experiment [3], in experiment [5], in [6] and in experiment [10] was inactive. For the same compound, the Potency entry in experiment [4], in experiment [8] and in experiment [9] was “inactive” in each case. In addition, the max response in experiment [7] was 0.0288%.
Turning to `C[C@]12C=CC(=O)C=C1[C@@H](F)C[C@@H]1[C@@H]2[C@@H](O)C[C@@]2(C)[C@H]1CC[C@]2(O)C(=O)CO`, the outcome in experiment [1], in experiment [2], in experiment [3], in [5] and in [6] was inactive. Also, the Potency result in experiment [4], in experiment [8] and in experiment [9] was “inactive” each time. Besides, the max response in experiment [7] was -0.454%.
Take `CCCCCCCCCCCCCCCC/C=C/C1CC(=O)OC1=O` (configuration not stated): the call in [1], in [2], in experiment [3], in experiment [5], in experiment [6] and in experiment [10] was inactive. For the same compound, the Potency result in experiment [4], in experiment [8] and in [9] was “inactive” throughout. Besides, in [7], the max response is -0.0124%.
Turning to `O=c1[nH]c(=O)c2cn[nH]c2[nH]1`, the compound was classed as inactive in [1], in [2], in [3], in experiment [5], in experiment [6] and in [10]. Besides, the Potency entry in experiment [4] and in [9] was “inactive” throughout. Moreover, in experiment [7], the max response is -0.927%.
Regarding `COc1ccc2cc(CCC(C)=O)ccc2c1`, the outcome in [1], in experiment [2], in experiment [3], in experiment [5], in experiment [6] and in experiment [10] was inactive. Further, the Potency result in experiment [4] and in [9] was “inactive” in each case. The max response in experiment [7] is -11.3%.
Take `CCCc1ncc(C(=O)O)s1`: the result in [1], in experiment [2], in [3], in [5], in experiment [6] and in experiment [10] was inactive. Also, the Potency result in [4], in [8] and in [9] was “inactive” throughout. Further, the max response in [7] was 0.25%.
As to `CCC(C)c1nccnc1OC` (configuration not stated), the outcome in experiment [1], in experiment [2], in [3], in [5] and in experiment [6] was inactive. Moreover, the Potency entry in experiment [4] and in experiment [9] was “inactive” each time. The max response in [7] is 1.32%.
As to `CCCC(=O)OC`, the outcome in experiment [1], in experiment [2], in [3], in experiment [5], in experiment [6] and in experiment [10] was inactive. Moreover, the Potency result in experiment [4] and in [9] was “inactive” in each case. Also, the max response in experiment [7] was -2.73%.
`CC(C)OCCO`: the call in experiment [1], in experiment [2], in experiment [3], in experiment [5], in [6] and in experiment [10] was inactive. For the same compound, the Potency result in experiment [4], in experiment [8] and in experiment [9] was “inactive” in each case. In experiment [7], the max response is 4.69%.
As to `Cc1cc(O)c(Cl)cc1C`, the result in experiment [1], in experiment [2], in experiment [3], in experiment [5], in experiment [6] and in experiment [10] was inactive. Moreover, the Potency result in [4] and in experiment [8] was “inactive” in each case. For the same compound, in experiment [7], the max response is -1.07%. Besides, the Potency in experiment [9] is 49 µM (active).

Source of the values: PubChem BioAssay (Tox21).
